Test results reported in the supplement of paper PMC9694430.
Where a name gives a salt, the structure may show the parent alone.

Columns and labels:
Test in all cases: thermal shift delta Tm vs DMSO control; higher = stronger stabilization (binding)
Conditions in all cases: 12.5 µM; protein concentration 2 µM
LOC_OS01G57100-cb003 = system: LOC_OS01G57100-cb003
Procedure, shortened: (§1)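 Compounds dissolved in DMSO were added to purified rice kinase domain constructs, which had been expressed in E. coli, for differential scanning fluorimetry. Each well held 19.5 μl of 2 μM kinase in 100 mM potassium phosphate pH 7.5, 150 mM NaCl, 10% glycerol and 5 × SYPRO Orange. Fluorescence was followed from 25°C to 95°C at a rate of 0.05°C/s. Shifts in Boltzmann-fitted melting temperature are triplicate means relative to DMSO-only protein.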

LOC_OS01G60330-cb001 = system: LOC_OS01G60330-cb001
Procedure, shortened: as §1

LOC_OS01G60700-cb002 = system: LOC_OS01G60700-cb002
Procedure, shortened: as §1

LOC_OS01G63280-cb003 = system: LOC_OS01G63280-cb003
Procedure, shortened: as §1

LOC_OS01G67340-cb003 = system: LOC_OS01G67340-cb003
Procedure, shortened: as §1

LOC_OS01G70970-cb002 = system: LOC_OS01G70970-cb002
Procedure, shortened: as §1

LOC_OS02G07810-cb001 = system: LOC_OS02G07810-cb001
Procedure, shortened: as §1

LOC_OS02G08530-cb003 = system: LOC_OS02G08530-cb003
Procedure, shortened: as §1

LOC_OS02G14120-cb001 = system: LOC_OS02G14120-cb001
Procedure, shortened: as §1

LOC_OS02G17970-cb001 = system: LOC_OS02G17970-cb001
Procedure, shortened: as §1

| Structure (SMILES) | thermal shift delta Tm (LOC_OS01G57100-cb003) [°C] | thermal shift delta Tm (LOC_OS01G60330-cb001) [°C] | thermal shift delta Tm (LOC_OS01G60700-cb002) [°C] | thermal shift delta Tm (LOC_OS01G63280-cb003) [°C] | thermal shift delta Tm (LOC_OS01G67340-cb003) [°C] | thermal shift delta Tm (LOC_OS01G70970-cb002) [°C] | thermal shift delta Tm (LOC_OS02G07810-cb001) [°C] | thermal shift delta Tm (LOC_OS02G08530-cb003) [°C] | thermal shift delta Tm (LOC_OS02G14120-cb001) [°C] | thermal shift delta Tm (LOC_OS02G17970-cb001) [°C] |
| --- | --- | --- | --- | --- | --- | --- | --- | --- | --- | --- |
| CN(C[C@@H]1COCCO1)S(=O)(=O)Nc1ccc2ccc3ncc(-c4cnn(C)c4)cc3c(=O)c2c1 | 2.19 | 0.33 | 1.15 | 1.83 | 0.51 | 9.99 | 1.23 | 1.58 | 8.53 | 0.59 |
| CC[C@@H]1C(=O)N(C)c2cnc(Nc3ccc(C(=O)NC4CCN(C)CC4)cc3OC)nc2N1C1CCCC1 | 0.75 | 2.55 | 0.69 | -0.22 | -0.4 | 0.34 | 0.2 | 1.93 | 0.27 | 0.02 |
| Cc1ccc(Nc2cc(N[C@@H]3CCCC[C@@H]3N)nnc2C(N)=O)nc1C | 2.34 | 1.23 | 1.25 | 0.77 | 0.39 | 2.01 | 0.12 | 2.54 | 5.04 | 1.48 |
| CCn1c(=O)c(-c2ccc(-c3cncs3)cc2Cl)cc2cnc(Nc3ccc(N4CCN(C)CC4)cc3)nc21 | 1.89 | 1.07 | 0.86 | 0.25 | 1.37 | 0.17 | 0.59 | 0.55 | -0.39 | 0.23 |
| COc1cc(Nc2c(C#N)cnc3cc(OCCCN4CCN(C)CC4)c(OC)cc23)c(Cl)cc1Cl [Bosutinib (SKI-606)] | 0.91 | 1.47 | 0.95 | -0.23 | -0.85 | 0.24 | 0.38 | 0.38 | 0.1 | -0.22 |
| CC#CC(=O)N1CC[C@@H](n2c(=O)n(-c3ccc(Oc4ccccc4)cc3)c3c(N)ncnc32)C1 [ONO-4059 (GS-4059) hydrochloride] | 0.49 | 0.71 | 0.99 | -0.08 | 0.27 | 0.11 | 0.05 | 0.27 | 0.04 | 0.51 |
| COc1cccc2cc(-c3nc([C@H]4CC[C@H](C(=O)O)CC4)n4ncnc(N)c34)[nH]c12 | 2.68 | 0.91 | 0.9 | 1.4 | 1.05 | 0.4 | 1.58 | 1.17 | 0.19 | 0.71 |
| COc1cc(OC)c(/C=C/S(=O)(=O)Cc2ccc(OC)c(NCC(=O)O)c2)c(OC)c1 | 0.72 | 0.72 | 1.27 | 0.67 | -0.23 | -0.1 | 1.48 | 0.79 | 0.49 | 0.94 |
| C=CC(=O)Nc1ccc2ncnc(Nc3cccc(Br)c3)c2c1 | 0.86 | 0.41 | 0.96 | -0.32 | -0.12 | 0.22 | 0.8 | 0.61 | -0.18 | 0.66 |
| Cc1cnc(Nc2ccc(N3CCN(C)CC3)cc2)nc1Nc1cccc(S(=O)(=O)NC(C)(C)C)c1 | 2.09 | 2.84 | 1.28 | 0.46 | 1.05 | 3.63 | 0.9 | 3.06 | 8.37 | 1.17 |
